A selection: hits, their analogues and other compounds. The true share with any hit is near 3.5%.
TEAD-YAP inh: TEAD-YAP interaction inhibition. hit rate 1.4% among 640,000. inhibition, % at 9.12 µM. HEK-TIYL cells, TEAD-Gal4/YAP UAS-luciferase luminescence; in the data active = inhibition above about 32%;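 note: 0% = median of test compound wells and 100% = reference inhibitor wells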
FBW7 act: human FBW7 E3 ligase activation, primary screen; Q969H0; AlphaScreen FBW7–phospho-cyclin E peptide binding, activator screen; normalized activity (activation), % at 26.1 µM; hit rate 0.13% among 650,000; AID 1259310; in the data active = normalized activity above about 1.9%;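 note: purified mutant Fbw7 with reduced substrate affinity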
MITF primary: blocks human microphthalmia-associated transcription factor | O75030 | AlphaScreen MITF homodimerization, bead proximity signal | inhibition, % at 2.6 µM | hit rate 0.91% among 650,000 | AID 1259374; in the data active = inhibition above about 50%;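 note: 0% = vehicle wells with protein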
Target sequence (O75030 whole entry, looked up): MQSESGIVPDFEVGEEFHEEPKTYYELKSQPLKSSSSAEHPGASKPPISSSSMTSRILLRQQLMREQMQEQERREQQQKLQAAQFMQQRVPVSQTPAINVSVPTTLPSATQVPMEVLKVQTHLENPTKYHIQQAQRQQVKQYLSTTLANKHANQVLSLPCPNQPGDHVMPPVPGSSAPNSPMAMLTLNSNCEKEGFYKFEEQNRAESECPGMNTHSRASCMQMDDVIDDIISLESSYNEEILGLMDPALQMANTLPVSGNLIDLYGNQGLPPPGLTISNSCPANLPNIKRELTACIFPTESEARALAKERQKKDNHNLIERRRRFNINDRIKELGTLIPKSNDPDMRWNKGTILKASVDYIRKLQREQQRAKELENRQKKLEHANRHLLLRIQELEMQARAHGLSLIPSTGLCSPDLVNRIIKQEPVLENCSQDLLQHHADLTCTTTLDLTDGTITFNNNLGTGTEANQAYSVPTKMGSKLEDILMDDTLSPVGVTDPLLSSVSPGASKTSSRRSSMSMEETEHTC
GPR151 activ: activators of human GPR151; Q8TDV0; PathHunter beta-arrestin GPR151 cells, luminescence; activation, % at 11.2 µM; hit rate 1% among 650,000; AID 1508602; in the data active = activation above about 4.9%;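 note: 0% = median of compound wells and 100% = cells with positive control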
The depositor's hits bear a star; ! = repeats disagree.

SMILES | TEAD-YAP inh | FBW7 act | MITF primary | GPR151 activ
CCCNC(=O)c1ccc2c(c1)NC(=O)c1ccccc1S2 | -1 | 0 | -2 | 1
COCC(=O)N1CCC(Oc2ccc(C(=O)NCCc3ccccc3)cc2)CC1 | 28 | 0 | -5 | 1
COC(=O)c1ccccc1NC(=O)CN(c1ccc(Cl)c(Cl)c1)S(C)(=O)=O | 5 | 0 | 15 | -1
CC(=O)Nc1cc(-c2ccc(C)cc2)[nH]n1 | -58 | 1.9* | 19 | 0
COc1cccc(NS(=O)(=O)c2cc(C(=O)N3CCN(Cc4ccccc4)CC3)ccc2NCCc2ccc(OC)c(OC)c2)c1 | 52* | 0 | 3 | 0
CC(C)(C)OC(=O)N1CCCC(c2ccnc3cc(C(C)(C)C)nn23)C1 (configuration not stated) | 7 | 2.1* | 9 | -1
Cc1ccc(C(=O)N/C(=C/c2ccc(-c3ccc(Cl)cc3)o2)C(=O)NCc2ccccc2)cc1 | -5 | 0 | 3 | -1
C=CC(=O)Nc1ccc(Br)c(C)c1 | 62* | 0 | 4 | -1
Cc1n[nH]c(C)c1CCC(=O)N/N=C\c1ccccc1Br | 12 | 0 | 4 | 1
COc1cc(NC(=O)C2CCN(c3ccc(Nc4ccccc4)nn3)CC2)cc(OC)c1OC | -15 | 1 | 10 | -1
CCC(Nc1ncnc2ccccc12)C(=O)O (configuration not stated) | 6 | 0 | -1 | 0
CC(=O)NC(=O)c1cc2ccccc2oc1=Nc1ccc(C)cc1 | 35* | 0 | -10 | 1
CN1C(C(=O)Nc2ccccn2)=C(O)c2sccc2S1(=O)=O | -4 | 2.0*! | 9 | 0
COc1cccc(C(=O)NC(=S)Nc2ccccn2)c1 | 36* | 0 | 3 | -2
Cc1noc(C)c1COC(=O)c1ccccc1I | 2 | 0 | -3 | 0
O=C(Nc1ccc(S(=O)(=O)C(F)F)cc1)c1cc(F)c(F)c(F)c1F | 37* | 0 | 8 | 0
Cc1nc2sccn2c1C(=O)Nc1cccc(OC(F)(F)F)c1 | -5 | 1.9* | 18 | 0
O=C(Nc1ccc2oc(-c3cccc(I)c3)nc2c1)c1ccccc1F | 5 | 0 | 14 | -1
COc1cc(Nc2nc3ccc(C(=O)NCc4cccnc4)cc3s2)cc(OC)c1OC | 42* | 0 | 6 | 3
C=CCOC(=O)C1=C(C)Nc2ncnn2C1c1ccc(F)cc1 (configuration not stated) | 5 | 0 | -4 | 2
Cc1cccc(/C=N/NC(=O)c2ccccn2)c1O | 55* | -2 | 13 | -6
Cc1ccc(S(=O)(=O)Nc2ccc3c(c2)C(=O)NC3=O)c(C)c1 | 4 | 0 | 15 | 0
Cc1nc(SCc2ccccc2)c2c(=O)n(C)c(=O)n(C)c2n1 | -6 | 0 | 5 | -1
COC(=O)c1cnc(N2CCN(Cc3ccc4c(c3)OCO4)CC2)c2ccccc12 | 9 | 0 | 2 | -1
CC(=O)C1=C(C)NC(SCC(=O)c2cccc([N+](=O)[O-])c2)=C(C#N)C1c1cccs1 (configuration not stated) | -1 | 0 | 0 | 1
SMILES | TEAD-YAP inh | FBW7 act | MITF primary | GPR151 activ
CCCOC(=O)CN1C(=O)c2ccc(C(=O)OCCC)cc2C1=O | -5 | 0 | 8 | 0
NC(=O)c1ccccc1Nc1cc(NC(=O)Cc2ccc3ccccc3c2)ncc1C(F)(F)F | 93* | 0 | 2 | -2
O=[N+]([O-])c1ccc2ncnc(Nc3ccc(F)cc3F)c2c1 | 35* | 0 | -7 | 0
CCCc1cc(=O)[nH]c2nnc(SCC(=O)Nc3ccc4c(c3)OCO4)n12 | -5 | 0 | 11 | 0
Oc1ccc(C2=Nn3c(nnc3-c3ccccc3Br)SC2)cc1O | 52* | 0 | 25 | 1
N#C/C(=C\c1ccc(OC(F)F)cc1)C(=O)Nc1cccnc1 | -2 | 0 | 0 | 0
Cc1cc(=O)[nH]c(N/N=C/c2cc(C)c(/C=N/Nc3nc(C)cc(=O)[nH]3)cc2C)n1 | -2 | 0 | 2 | 0
CC(C)C(OC(=O)c1ccco1)C(=O)NCc1ccccc1 (configuration not stated) | 59* | 0 | -5 | 1
Cc1ccc(C2C(C#N)=C(SCC(=O)Nc3cccc(C)c3C)NC3=C2C(=O)CCC3)o1 (configuration not stated) | 64* | 0 | -12 | 1
COCCNc1nccn2c(-c3ccccc3CO)cnc12 | 0 | 0 | 16 | 0
COc1cccc2cc(-c3csc(N/N=C/c4ccc(N(C)C)cc4)n3)c(=O)oc12 | -12 | 0 | -6 | -1
Cn1c(Nc2nc(Nc3ccc(N4CCOCC4)cc3)c3ncn(-c4ccccc4)c3n2)nc2ccccc21 | 33* | 0 | 2 | -2
CCCn1c2ccccc2c2nnc(SCC(=O)Nc3nc4ccc([N+](=O)[O-])cc4s3)nc21 | -4 | 0 | 8 | 2
CCC1CCCCN1c1ccc(NC(=O)CCC(=O)O)cc1 (configuration not stated) | 7 | 0 | 4 | 0
Cc1ccc(COc2ccc(CO)cc2Cl)cc1 | 33* | 0 | 7 | -1
O=C(Nc1nc2c(s1)CCCC2)c1cc(Cl)sc1Cl | 49* | 0 | 17 | -9
Nn1c(SCc2cc(=O)n3c(n2)sc2ccccc23)nnc1C1CC1 | -4 | 0 | 21 | 1
CCOc1ccc(Nc2c(-c3ccccc3)c(=O)c2=O)cc1 | 60* | 0 | 20 | -2
Cc1ccc(-c2ncn(-c3ccc(Nc4nccc(-c5cncc(N6CCOCC6)c5)n4)cc3)n2)cn1 | 26 | 0 | 7 | -1
C=CCSC(=C(C#N)C#N)c1cc2c([nH]1)CCCC2 | 51* | 0 | 10 | -1
COc1ccc(OCCCCOc2ccc([N+](=O)[O-])cc2)cc1 | 3 | 0 | 9 | 0
COc1cc(Nc2ccnc(Nc3nc4ccccc4n3C)n2)cc(OC)c1OC | -11 | 0 | 14 | 0
CCn1c(SCC(=O)N2CCN(c3ccccc3)CC2)nnc1-c1ccccc1O | 34* | 0 | 9 | 3
Cc1ccc(CCC(=O)Nc2ncc(Cc3ccc(Cl)cc3)s2)o1 | 57* | 0 | 1 | 4
Cc1ccn2cc(-c3ccc(S(=O)(=O)N(C)C)cc3)nc2c1 | 48* | 0 | -4 | -2
SMILES | TEAD-YAP inh | FBW7 act | MITF primary | GPR151 activ
O=C(CCCOc1ccc(Cl)cc1Cl)Nc1ncn[nH]1 | -7 | 0 | -10 | -1
Cc1nn(C)c(C)c1-c1nc(NCCN2CCOCC2)c2ncn(-c3ccccc3)c2n1 | 21 | 0 | 18 | 0
CC(=O)c1ccc(N2CCN(C(=O)NC3CC(=O)N(c4ccc(C)cc4)C3)CC2)cc1 (configuration not stated) | 2 | 0 | 12 | -1
CCOC(=O)c1cnc(Nc2nc3ccccc3o2)nc1C | 44* | 0 | -1 | -2
Cc1ccc(F)c(CN2CCN3C(=O)[C@@H]4CCCN4C(=O)[C@H]3C2)c1 | -1 | 1 | 16 | -1
Nc1cc(S(=O)(=O)O)c(O)c2c1C(=O)c1c(O)c(S(=O)(=O)O)cc(N)c1C2=O | 17 | -1 | 61* | -3
